Measured values as given in PubChem BioAssay (Tox21).
A number with no mark means an inactive call. Inconclusive results are not listed. Entries that show only a call come without a potency. Calls of active or inactive are those of the source. Unless noted, calls follow the shape of the dose curve; as a rule, active = well fitted curve in the direction sought with a large enough effect in the repeat runs; inconclusive = weak or mixed curves; inactive = no such curve, though single readings can be large; an effect the other way counts as inactive or inconclusive.

Legend:
[1] = qHTS assay to identify small molecule antagonists of the constitutive androstane receptor (CAR) signaling pathway - cell viability counter screen (AID 1224837); also: nearly all actives have a fitted effect of over 45% in size; also: potency is read from the fitted curve at half-maximal effect
Procedure, shortened: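 To flag cytotoxic false antagonists, HepG2 hCAR/CYP2B6-2.2kb cells were treated 23 hr with 15-concentration compound series and 50 nM CITCO at 37 C/5% CO2; CellTiter-Fluor fluorescence was the measured end point.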

[2] = qHTS assay to identify small molecule antagonists of the estrogen related receptor signaling pathway with the pleiotropic PPARgamma coactivator (PGC) from Tox21 10K library - cell viability counter screen (AID 1224840; active = well fitted cell-killing curve with a large enough effect in the repeat runs, not every such curve was filed as active; also: nearly all actives have a fitted effect of over 40% in size; also: potency is read from the fitted curve at half-maximal effect)
Procedure, shortened: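 Seeded PGC/ERR cells (2,000/well, 6 h, 37 C/5% CO2) get compound by pin tool; 17.5 h incubation at 37 C; CellTiter-Fluor added, 30 min, fluorescence measured.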

[3] = qHTS assay to identify small molecule antagonists of the estrogen related receptor signaling pathway with the pleiotropic PPARgamma coactivator (PGC) from Tox21 10K library (AID 1224841; call rule not given here; also: actives are mostly falling curves and most rising ones were filed inactive; nearly all actives have a fitted effect of over 50% in size; also: potency is read from the fitted curve at half-maximal effect)
Procedure, shortened: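 Test chemicals dissolved in DMSO were applied to pre-incubated (6 h) PGC/ERR cells at 2,000 cells/well for an 18 h, 37 C treatment; reporter luminescence was then read using One-Glo.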

[4] = qHTS assay to identify small molecule agonists of the estrogen related receptor signaling pathway with the pleiotropic PPARgamma coactivator (PGC) from Tox21 10K library (AID 1224842); also: nearly all actives have a fitted effect of over 15% in size
Procedure, shortened: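 PGC/ERR reporter cell line, 2,000 cells per well, incubated 6 h at 37 C before 23 nL compound in DMSO was added. After 18 h at 37 C, One-Glo luminescence read following 30 min at room temperature.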

[5] = target: Thyrotropin receptor (Homo sapiens) (UniProt P16473); assay: qHTS assay to identify small molecule agonists of the thyroid stimulating hormone receptor (TSHR) signaling pathway (AID 1224843; calls by dose curve; also: nearly all actives have a fitted effect of over 45% in size)
Procedure, shortened: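 HEK293/TSHR, 800 cells/well; cpd 30 min RT; add cAMP-d2 + anti-cAMP-cryptate, 1 h RT; fluorescence read on plate reader. 15-pt titration, n=3.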

[6] = qHTS assay to identify small molecule agonists of the hypoxia (HIF-1) signaling pathway - cell viability counter screen (AID 1224844; calls by dose curve; also: nearly all actives have a fitted effect of over 50% in size)
Procedure, shortened: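 HRE-bla ME-180; 0.5% dFBS; cpd 17 h, 37C, 5% CO2; CellTiter-Glo lum., 30 min RT, post-FRET read, same wells.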

[7] = qHTS assay to identify small molecule agonists of H2AX (AID 1224845; active = well fitted activation curve with a large enough effect in the signal ratio in the repeat runs, not every such curve was filed as active; the % refers to the signal ratio)
Procedure, shortened: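 Wild-type CHO-K1 cells, plated overnight, exposed 3hr at 37C to 15 concentrations (0.76% DMSO final). Lysed, then HTRF anti-pH2AX (S139) cryptate and anti-H2AX-d2 antibodies, 24 hr room temperature; 665/620 nm emission read.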

[8] = qHTS assay to identify small molecule agonists of the hypoxia (HIF-1) signaling pathway (AID 1224846; active = well fitted activation curve with a large enough effect in the signal ratio in the repeat runs, not every such curve was filed as active; the % refers to the signal ratio)
Procedure, shortened: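 Reporter induction in HRE-bla ME-180 cells is taken as agonism: cells sit 5 hrs after plating, receive compounds or DMSO only, incubate 17 hrs at 37C under 5% CO2, and are loaded with CCF4-AM for beta-lactamase FRET measurement.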

[9] = qHTS assay to identify small molecule agonists of H2AX - cell viability counter screen (AID 1224847; calls by dose curve; also: nearly all actives have a fitted effect of over 30% in size; also: potency is read from the fitted curve at half-maximal effect)
Procedure, shortened: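 Read-out: CellTiter-Glo luminescence, 30 min RT. Cells: wild-type CHO-K1, 1000/well, 10% FBS, plated overnight at 37C. Treatment: 15 concentrations, 3 hr, 37C, 0.76% DMSO.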

[10] = qHTS assay to identify small molecule antagonists of the estrogen related receptor (ERR) signaling pathway from Tox21 library (AID 1224848); also: nearly all actives have a fitted effect of over 50% in size; also: potency is read from the fitted curve at half-maximal effect
Procedure, shortened: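 Compounds dissolved in DMSO are pin-transferred onto ERR reporter cells (2,000 per well) that have settled for 6 h at 37 C. Plates then incubate 18 h at 37 C before ONE-Glo luciferase reagent and a luminescence read 30 min later.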

[11] = qHTS assay to identify small molecule agonists of the estrogen related receptor (ERR) signaling pathway from Tox21 library (AID 1224849; calls by dose curve; also: nearly all actives have a fitted effect of over 15% in size); conditions: ERR reporter cell line, ONE-Glo luciferase, 18 h; at 92.4 µM (top of the series) unless noted
Procedure, shortened: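 Tox21 compounds tested for ERR agonism in an NTP reporter cell line: 18 h treatment at 37 C, then ONE-Glo luminescence.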

[12] = qHTS RealTime-Glo MT Cell Viability Assay in HepG2 cells - 24 hour (AID 1224867); also: nearly all actives have a fitted effect of over 50% in size; also: potency is read from the fitted curve at half-maximal effect
Procedure, shortened: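 Cell number in HepG2 cultures estimated from NanoLuc luminescence generated by metabolic reduction of a prosubstrate by living cells. The homogeneous, nonlytic format allowed repeated reads at 0, 8, 16, 24, 32 and 40 h of compound exposure.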

[13] = qHTS RealTime-Glo MT Cell Viability Assay in HEK293 cells - 32 hour (AID 1224868); also: nearly all actives have a fitted effect of over 50% in size; also: potency is read from the fitted curve at half-maximal effect
Procedure, shortened: (§1)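 Homogeneous bioluminescent viability format in HEK293 cells (600 cells/well). Following 5 h at 37 C/5% CO2, 23 nL compound was pintooled; the signal was measured repeatedly during 40 h incubation.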

[14] = A CellTox Green Cytotoxicity Assay to monitor cytotoxicity in HEK293 cells - 0 hour (AID 1224869); also: nearly all actives have a fitted effect of over 50% in size
Procedure, shortened: (§2)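 Tox21 screen in HEK293: membrane-impermeant cyanine dye fluoresces on binding dead-cell DNA; compound pinned 5 h post-seeding, plates held at 37 C, signal read repeatedly through 40 h.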

[15] = qHTS RealTime-Glo MT Cell Viability Assay in HepG2 cells - 40 hour (AID 1224870); also: nearly all actives have a fitted effect of over 50% in size; also: potency is read from the fitted curve at half-maximal effect
Procedure, shortened: (§3)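 HepG2 cells (600/well) mixed with RealTime-Glo MT reagent, settled 5 h at 37 C/5% CO2 before compound addition. Nonlytic NanoLuc luminescence from viable-cell prosubstrate reduction read repeatedly during 40 h treatment at 37 C.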

[16] = A CellTox Green Cytotoxicity Assay to monitor cytotoxicity in HEK293 cells - 40 hour (AID 1224871); also: nearly all actives have a fitted effect of over 45% in size; also: potency is read from the fitted curve at half-maximal effect
Procedure, shortened: as §2

[17] = qHTS RealTime-Glo MT Cell Viability Assay in HEK293 cells - 16 hour (AID 1224872); also: nearly all actives have a fitted effect of over 50% in size; also: potency is read from the fitted curve at half-maximal effect
Procedure, shortened: as §1

[18] = qHTS RealTime-Glo MT Cell Viability Assay in HepG2 cells - 8 hour (AID 1224873); also: nearly all actives have a fitted effect of over 55% in size; also: potency is read from the fitted curve at half-maximal effect
Procedure, shortened: as §3

[19] = target: Nuclear receptor subfamily 1 group I member 3 (Homo sapiens) (UniProt Q14994); assay: qHTS assay to identify small molecule agonists of the constitutive androstane receptor (CAR) signaling pathway (AID 1224839);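 also: HepG2 cells stably carrying human CAR and a CYP2B6 luciferase reporter; nearly all actives have a fitted effect of over 15% in size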
Procedure, shortened: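 In this screen, CAR-driven CYP2B6 promoter activity is measured by luminescence in HepG2-CYP2B6-hCAR cells after 24 h with test compounds and 0.75 uM PK11195 (final concentration).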

Chain of Nuclear receptor subfamily 1 group I member 3 (Homo sapiens) (Q14994 whole entry, looked up): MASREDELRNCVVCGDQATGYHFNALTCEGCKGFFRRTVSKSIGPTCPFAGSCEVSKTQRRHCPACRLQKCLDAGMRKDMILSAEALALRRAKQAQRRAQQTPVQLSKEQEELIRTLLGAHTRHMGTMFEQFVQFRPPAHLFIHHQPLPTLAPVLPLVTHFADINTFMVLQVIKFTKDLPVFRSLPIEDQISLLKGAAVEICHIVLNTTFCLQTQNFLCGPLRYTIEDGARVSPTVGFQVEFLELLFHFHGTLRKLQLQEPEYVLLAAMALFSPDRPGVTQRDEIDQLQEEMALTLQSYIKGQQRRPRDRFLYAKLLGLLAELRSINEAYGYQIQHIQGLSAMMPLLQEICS
Chain of Thyrotropin receptor (Homo sapiens) (P16473 whole entry, looked up): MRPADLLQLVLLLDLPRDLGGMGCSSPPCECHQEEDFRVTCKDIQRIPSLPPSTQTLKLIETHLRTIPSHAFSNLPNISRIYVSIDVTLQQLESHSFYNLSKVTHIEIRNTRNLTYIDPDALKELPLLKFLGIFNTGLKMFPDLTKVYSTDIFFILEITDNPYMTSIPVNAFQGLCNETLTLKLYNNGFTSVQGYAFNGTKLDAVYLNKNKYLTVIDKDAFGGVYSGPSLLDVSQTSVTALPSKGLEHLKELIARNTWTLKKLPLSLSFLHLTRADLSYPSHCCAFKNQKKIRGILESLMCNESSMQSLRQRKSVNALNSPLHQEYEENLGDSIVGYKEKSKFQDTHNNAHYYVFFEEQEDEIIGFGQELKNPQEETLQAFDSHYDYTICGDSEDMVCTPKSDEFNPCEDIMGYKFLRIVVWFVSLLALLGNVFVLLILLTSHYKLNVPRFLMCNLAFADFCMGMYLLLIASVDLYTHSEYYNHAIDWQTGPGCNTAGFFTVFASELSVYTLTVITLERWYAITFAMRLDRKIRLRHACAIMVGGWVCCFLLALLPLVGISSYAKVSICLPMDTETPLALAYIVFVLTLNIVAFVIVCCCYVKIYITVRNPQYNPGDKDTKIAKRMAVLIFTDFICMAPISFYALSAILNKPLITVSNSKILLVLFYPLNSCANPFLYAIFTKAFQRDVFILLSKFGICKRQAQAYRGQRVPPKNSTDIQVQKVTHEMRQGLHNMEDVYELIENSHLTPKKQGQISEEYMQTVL

SMILES	Potency [1]	Potency [2]	Potency [3]	Potency [4]	Potency [5]	Potency [6]	Potency [7]	outcome [8]	Potency [9]	Potency [10]	activity change, positive = activation [11]	Potency [12]	Potency [13]	Potency [14]	Potency [15]	Potency [16]	Potency [17]	Potency [18]	Potency [19]
COc1nccnc1CC(C)C	inactive	inactive	inactive	inactive	inactive	inactive	inactive	inactive	inactive	inactive	0.914%	inactive	inactive	inactive	inactive	inactive	inactive	–	–
CCCCCCCC(=O)OCC	inactive	inactive	inactive	inactive	inactive	inactive	inactive	inactive	inactive	inactive	0.783%	inactive	inactive	inactive	–	inactive	–	inactive	–
CC(C)(C)c1n[nH]c(=O)n(N)c1=O	inactive	inactive	inactive	inactive	inactive	inactive	inactive	inactive	inactive	inactive	-7.06%	inactive	inactive	inactive	–	–	inactive	inactive	–
CCCCCCC(C)OC(=O)COc1nc(F)c(Cl)c(N)c1Cl (stereo unspecified)	inactive	inactive	inactive	inactive	–	inactive	–	inactive	113 µM (active)	–	-16.7%	inactive	inactive	inactive	inactive	inactive	–	inactive	–
CCC(C)C(=O)OC (stereo unspecified)	inactive	inactive	–	inactive	inactive	inactive	–	inactive	inactive	inactive	–	inactive	–	inactive	–	inactive	inactive	inactive	–
COc1ccc(C#N)cc1	inactive	inactive	–	–	–	inactive	–	inactive	inactive	–	–	inactive	inactive	inactive	–	inactive	–	inactive	inactive
CCC(C)c1cc([N+](=O)[O-])cc([N+](=O)[O-])c1OC(=O)OC(C)C (stereo unspecified)	61.1 µM (active)	43.3 µM (active)	21.7 µM (active)	inactive	inactive	–	inactive	–	–	19.3 µM (active)	–	54.9 µM (active)	–	inactive	–	inactive	–	–	–
O[C@@H](c1cc(C(F)(F)F)nc2c(C(F)(F)F)cccc12)[C@H]1CCCCN1	29.8 µM (active)	–	inactive	inactive	inactive	–	–	inactive	–	–	-63.8% [at 42.5 µM]	16.9 µM (active)	8.49 µM (active)	inactive	–	23.9 µM (active)	7.56 µM (active)	23.9 µM (active)	inactive
Cc1cccc(C)c1NC(=O)CN1CCN(CCCC(c2ccc(F)cc2)c2ccc(F)cc2)CC1	23.7 µM (active)	inactive	–	–	inactive	–	–	–	–	–	–	23.9 µM (active)	–	–	23.9 µM (active)	–	–	–	inactive
